Screen size: about 53,000 sequences; about 3,700 (7%) were called active. The sample as a whole holds a higher share of actives than the screen did. Unmarked numbers belong to inactive results.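 The calls were made as follows: active = gene knockdowns whose robust z-score for IL-1 alpha signal is at least 2 or at most -2, so actives lie on both sides; inactive = the rest.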
test: Components of the Cytosolic LPS Sensing Pathway: Gene Identification via Genome-wide siRNA Screen; details: RAW264.7 macrophages, IL-1a HTRF, actives lie on both sides, screened at 100 nM (by protocol), cells primed 5 h with Pam3CSK4 first;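 also: robust z of the log signal after scaling to non-targeting control siRNA wells of the plate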
In short: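 Cells (RAW264.7, 1×10^4 per well) were transfected with siRNA at 100 nM and cultured 48h at 37 degrees C. Pam3CSK4 was added for 5 hours; LipidA transfection followed for 24 hour. IL-1a was then measured by HTRF.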

With GGACAACCAGCUCAUUGUGTT against Cd82 as the sequence, how does the z-score read?
Its z-score is -1.09.

With GCCUCAACAUGAUCCCGAGTT against Ccdc172 as the sequence, how does the z-score read?
Its z-score is -3.34 (active).

For GGCCAUAAAAUGGUAGUAUTT against Trim36, which z-score is on record?
Its z-score is 0.0952.

With CCCUCUACUACUGCAUCGUTT against Xkr7 as the sequence, how does the z-score read?
Its z-score is 1.74.

Which z-score does the source give for “GGAAACCUACUGUUGCACUTT against Wdr59” here?
The z-score was -0.627.

Which z-score does the source give for GGGUAACAUGAAGAUCAAUTT against Rnf19a here?
The z-score was 0.488.

Which z-score does the source give for GGAAAUCCAUCGUUAUUCUTT against Abca8a here?
Its z-score is 2.08 (active).

For CGCAUGACCUUCCAGAUGCTT against Myoz1, which z-score is on record?
Its z-score is 0.49.

Which z-score does the source give for GGUGACAAUAAAUUUGGAUTT against Tmem143 here?
The z-score was 1.09.

With GGUUAAACCCUCUUCUCAUTT against Uhrf2 as the sequence, how does the z-score read?
Its z-score is -0.645.

With CCUGUGGAUUACGGCCUCATT against Ube3b as the sequence, how does the z-score read?
The z-score was -0.282.

With CCCUAGGUCAUAGCUUGACTT against Crtc1 as the sequence, how does the z-score read?
Its z-score is 1.58.

For GCUCAGGAAUUUGACACCATT against Adgrl3, which z-score is on record?
Its z-score is -1.33.

Which z-score does the source give for GGAUCGCUUAGUCUCAUGATT against Inip here?
Its z-score is -0.493.

For GGUGAUGCUGGAAUCUUCCTT against Svop, which z-score is on record?
Its z-score is 0.216.

Which z-score does the source give for CCAAAAAAUCCUAUACUCUTT against Cdh8 here?
Its z-score is 1.42.

Which z-score does the source give for CGAUUUGCCCAAUAAAGAATT against Scn9a here?
Its z-score is 0.223.

With GCGGAAUUGGAAAAUGCCGTT against Hbs1l as the sequence, how does the z-score read?
Its z-score is 0.283.

For GGUUGGCUUCAAAAAUAUGTT against Psmb1, which z-score is on record?
Its z-score is -1.04.

For GCUUUAAUUGUGAAAGCACTT against Miga1, which z-score is on record?
Its z-score is -2.26 (active).

With GGGACAUCAGAUUAUUCAUTT against Zfp87 as the sequence, how does the z-score read?
The z-score was 1.43.

For CGCAAGCCUGACAUACUGCTT against Etv3, which z-score is on record?
Its z-score is 0.382.

For GGCUUACCUGGUCUACUCCTT against Wnt8b, which z-score is on record?
The z-score was -0.95.

For GGCCAACUAGGGUGUUUGUTT against Tsx, which z-score is on record?
Its z-score is 0.182.

Which z-score does the source give for GGCUUACCUACAACAAGUUTT against Ccnt1 here?
Its z-score is -2.07 (active).

Which z-score does the source give for CCUCAUUUCAACCAUUCACTT against Lyzl6 here?
Its z-score is -2.36 (active).

Which z-score does the source give for GGAAUUUCAGGAGAUACUGTT against C1qtnf12 here?
The z-score was -1.04.

With GGCUGAGAAUGCAAGAAUGTT against Krt32 as the sequence, how does the z-score read?
Its z-score is -0.446.

With GCAGAAGUAUUACUGGAUGTT against Olfr572 as the sequence, how does the z-score read?
Its z-score is 0.841.

Which z-score does the source give for GGUAGAGAAGAACGGUACCTT against Mb21d2 here?
Its z-score is 1.08.

With GGGCAACGAGCUGUUCAAATT against Unc45a as the sequence, how does the z-score read?
Its z-score is 1.71.

Which z-score does the source give for GGACAAAGAGGAAUGGAUATT against Tank here?
Its z-score is -1.19.

For CGUACAGUGAUGAUUUUGATT against Cep162, which z-score is on record?
The z-score was 0.218.

Which z-score does the source give for GGAUAAGAGGGUGAAGUCATT against Cdyl2 here?
Its z-score is -1.06.

For GGGCUCUAACAUCUUAUACTT against Tbc1d31, which z-score is on record?
The z-score was 1.54.

For CCACUCAAGCGGUAAGGAUTT against Slc22a1, which z-score is on record?
Its z-score is 4.16 (active).

For GUGUAUCCCAGGCUAUCACTT against Vmn1r19, which z-score is on record?
Its z-score is -1.17.

For GGAAAUGAACUCAUAGCCATT against Olfr121, which z-score is on record?
Its z-score is 0.0495.

For GGAUGAAGGGACGAAUUCATT against Pcdha6, which z-score is on record?
The z-score was 0.635.

Which z-score does the source give for GGCACUUCUUUCCAAGACGTT against Gbp7 here?
The z-score was -0.373.

For GGUAUUUUUGCAUUUGUCCTT against Pip4p2, which z-score is on record?
Its z-score is 1.32.

Which z-score does the source give for GCGAUGCACUGUGUAAACUTT against Ccr6 here?
The z-score was 0.772.

With GGGUGAUCUGUAGUAUUUUTT against Olfr574 as the sequence, how does the z-score read?
The z-score was -0.879.

With GCCUAACUAUGAAACUUCGTT against Ppp1r11 as the sequence, how does the z-score read?
The z-score was 0.754.

With GCCAAGAAUAGCAUUACUGTT against Abraxas1 as the sequence, how does the z-score read?
The z-score was -2.45 (active).

Which z-score does the source give for GCGGCGCAUGACUGAAAGATT against Chd8 here?
Its z-score is 0.86.

Which z-score does the source give for GCCAUACCUUCAACUGUCGTT against Ncoa2 here?
Its z-score is -2.42 (active).

With GGACUUCAUAUUAGCAUGUTT against Plbd2 as the sequence, how does the z-score read?
Its z-score is -1.27.

With CCAUUGAGAUCAGCGACAUTT against Abtb2 as the sequence, how does the z-score read?
Its z-score is -0.748.

Which z-score does the source give for GGAAGAGAAGAAGGAACUUTT against Ada here?
Its z-score is -1.51.

For GGCUCAAAGCCAAUCUGAATT against Recql4, which z-score is on record?
The z-score was 2.06 (active).

With GGGAAGUUUGGUUCUUUGGTT against Msn as the sequence, how does the z-score read?
The z-score was 0.749.

Which z-score does the source give for “GGACAAAUUUCUUUUCCUUTT against Atp10a” here?
Its z-score is -0.448.

With GCAUGUCUCAACUAAGGACTT against Upk3b as the sequence, how does the z-score read?
Its z-score is 1.03.

With GGAGCUGUAUCGCACGAAATT against Ehd2 as the sequence, how does the z-score read?
The z-score was -0.689.

Which z-score does the source give for CCGUCCAUUGCACUGGAUATT against Arntl2 here?
Its z-score is 0.024.

Which z-score does the source give for GUCAUCAAACUAGGUGCUGTT against Olfr584 here?
The z-score was -2.22 (active).

With CCCGUCCCAUCCAUUAUUUTT against Zfp787 as the sequence, how does the z-score read?
The z-score was -1.19.

With GGCUGAGGCUGUGAAGAAGTT against Igfbp5 as the sequence, how does the z-score read?
Its z-score is -0.659.

With GCUCCAGAAUAUAUUGUUCTT against Arfgap3 as the sequence, how does the z-score read?
The z-score was 1.39.

With GGGAUAAGACAGGAGACUUTT against Slc16a11 as the sequence, how does the z-score read?
The z-score was 0.227.

For GGUUCUGCUGGACAACUUUTT against Cyp46a1, which z-score is on record?
Its z-score is -0.377.

Which z-score does the source give for GCAAAAAAUCACUUCGAGUTT against Mgat4a here?
The z-score was -0.377.

Which z-score does the source give for GCCUGGUACAGAACCAGUATT against Ntsr2 here?
Its z-score is 0.547.

With GGGAGAGAUGUCAUUGCACTT against Eif4a3 as the sequence, how does the z-score read?
The z-score was -1.9.

For “GGGAUUUCUUACCCUGUUUTT against Prr7”, which z-score is on record?
The z-score was -0.222.

Which z-score does the source give for GGUAGACAGAGAAGAUAAATT against Slc35f5 here?
Its z-score is -2.01 (active).

For CGGUGACAUUUGUGAAACUTT against Smn1, which z-score is on record?
The z-score was -2.05 (active).

Which z-score does the source give for GGCUUUCGCUAGAAAACUCTT against Sftpc here?
Its z-score is 0.531.

From PubChem BioAssay AID1508600 (Functional Genomics Laboratory (NCATS/FGL), 2020)
